Source: ChEMBL document CHEMBL4888484, “Replenishing the malaria drug discovery pipeline: Screening and hit evaluation of the MMV Hit Generation Library 1 (HGL1) against asexual blood stage Plasmodium falciparum ,using a nano luciferase reporter read-out” (2022)
The campaign covered roughly 4,800 compounds. About 410 (8.5%) showed an effect of 50% or more. This is one part of a sample in which strong results are shown more often than they occur.

Tested on: Plasmodium falciparum
Assay: Confirmatory screen in NF54 pLDH assay, in single point, at 2uM, 72h
Format: functional, Erythrocyte
Details: timepoint 72 hour

Structure (SMILES)	% Inhibition [%]
CC1CCCCC1NC(=O)CN1CCN(Cc2cccc(Cl)c2)C1=O (stereo unspecified)	-4
CNc1nc(C)cc(C(=O)Nc2ccc(Cl)cc2NC(C)=O)n1	5
CC(C(=O)Nc1ncccn1)N1CCCC1Cn1cccn1 (stereo unspecified)	-8
Cc1ccc(NC(=O)Cn2c(C)cc(=O)c3sccc32)cc1Cl	-2
COc1ccc(-n2nc(C)c3c2NC(=O)C[C@@H]3c2ccccc2OCC(C)C)nn1	-1
O=C(NC1CCN(Cc2ccco2)CC1)c1ccco1	-2
Cc1ccn2c(CN3CCN([C@H]4CCN(Cc5ccccc5)C4)CC3)c(C)nc2c1	9
CN(C)c1cc(C(=O)N2CCOC3CCCCC32)ccn1 (stereo unspecified)	3
Cc1ccc(-n2c(=O)c3sccc3n(CC(=O)NCc3ccc(F)cc3F)c2=O)cc1C	-20
Brc1cncnc1N1CCC[C@H](c2nnn[nH]2)C1	-7
COc1ccc(Cl)cc1S(=O)(=O)c1cnc(N2CCOCC2)nc1N	10
CC(=O)c1cccc(NC(=O)[C@@]23CCC(=O)N2c2ccccc2C(=O)N3C)c1	88
COc1cc2c(cc1OC)CN(C(=O)c1cccc(N3C(=O)C(C)(C)CS3(=O)=O)c1)CC2	3
Cc1nc(N)nc(C)c1C(=O)Nc1ccc(Nc2ncccn2)cc1	36
COc1cccc(S(=O)(=O)N(C)[C@H]2CCc3n[nH]c(=O)n3CC2)c1	1
Cc1ccccc1CNC(=O)[C@H]1CCCN(c2nc3ccccc3[nH]c2=O)C1	13
Cc1cc(C)cc(-c2cc3nc(C)cc(N4CCC(C(=O)NCc5cccc(F)c5)CC4)n3n2)c1	67
Cc1c(NC(=O)c2ccccc2-c2ccccc2)ccc(N2CCCC2=O)c1NC(=O)c1ccccc1-c1ccccc1	-15
OC(CC(Nc1ccc(Cl)cc1)c1ccccc1)c1ccccc1 (stereo unspecified)	-7
O=C(N[C@@H](CN1CCCC1)c1ccccc1)N1CCC(c2ccn[nH]2)CC1	43
N#Cc1c(-c2ccccc2)cc(-c2ccccc2)n(C(=O)c2ccc(F)cc2)c1=O	9
Cc1ccc(N2C(=O)C[C@]3(CC3(c3ccccc3)c3ccccc3)C2=O)cc1	6
O=C(c1cncc(Br)c1)N1CC[C@H](c2nc(C3CCOCC3)no2)C1	10
O=C1C2CC2C(=O)N1Cc1ccccc1 (stereo unspecified)	10
CC(C)(C)NC(=O)CNC(=O)c1cccc(F)c1	-8
Cn1c(Cc2n[n+]3c(-c4ccccc4)cc(-c4ccccc4)nc3n2C)n[n+]2c(-c3ccccc3)cc(-c3ccccc3)nc12	95

Structure (SMILES)	% Inhibition [%]
CCNc1nc(C)cc(Nc2ccc(NS(=O)(=O)c3c(C)noc3C)cc2)n1	100
COc1cc(CN(C)[C@H]2CCc3nnc(C4CCOCC4)n3CC2)cc(OC)c1	1
CCOc1cc(C(c2c(C)n(C)n(-c3ccccc3)c2=O)c2c(C)n(C)n(-c3ccccc3)c2=O)ccc1OCc1ccccc1	38
CC1CCCCC1OCCN1CCOCC1C(N)=O (stereo unspecified)	7
Fc1ccc(-c2cc3c(N4CCCCC4)nccn3n2)cc1	12
CC(=O)N1CCn2c(nnc2[C@@H]2CCCN2S(=O)(=O)c2cc(F)ccc2F)C1	3
O=C(CC1CCOCC1)N1CCN(C(=O)c2ccco2)CC1	-18
O=C(Nc1ccn(Cc2cccnc2)n1)c1ccc(-c2ccccc2F)o1	6
Cn1ncc2c(N3CC(=O)N(C4CC4)C3)ncnc21	-15
CCCN(CC(=O)O)S(=O)(=O)c1cccc(C)c1Br	-23
COC(=O)C1C2CCC(C2)C1NC(=O)c1ccncc1 (stereo unspecified)	2
Cn1ccc(C2=Nc3ccccc3NC(=O)C2)n1	-4
Cc1cc(F)ccc1NC(=O)Cn1nc(C2CC2)c2c(C(F)F)cc(=O)[nH]c21	9
O=C(N[C@H]1CC12CC2)c1ccncc1F	-22
CC(CNc1ccccn1)N1CCOCC1C (stereo unspecified)	0
CC1CCC(N2CC(C(=O)N(C3CC3)C(C)C(C)C)CC2=O)CC1 (stereo unspecified)	1
O=C(Cc1ccc(C(=O)Nc2nc(-c3ccccc3)cs2)cc1)c1ccccc1	12
O=c1ccn2c(n1)O[C@H]1[C@H](OC3CCCCO3)[C@@H](COC3CCCCO3)O[C@H]12 (stereo partly specified)	-17
COc1ccc(CNCc2ccc(C)cc2)cc1Cn1ccnc1	69
COc1ccc(CC(=O)N2CCN(c3cnn4cnnc4c3)CC2)cc1	6
CCC1C(C(=O)NCCN(C)CCOC)CCN1C(=O)OC(C)(C)C (stereo unspecified)	1
Cc1nc2cccnc2n1-c1cc(C(=O)NCC[C@H](C)N2CCCC2)ccc1Cl	8
Cc1cc2c(cc1C)N(CC(=O)Nc1ccc(C(F)(F)F)cc1)C(=O)CC(c1cccs1)=N2	-23
Cc1ccc2c(c1)c1c(n2S(=O)(=O)c2ccc(C(C)(C)C)cc2)CCCN(C)C1	94
CC(C(=O)N1CCCC1c1cccs1)N(C)Cc1ncnn1C (stereo unspecified)	4
O=C(Nc1ccc2c(c1)OCCCO2)c1ccsc1	5

Structure (SMILES)	% Inhibition [%]
COc1cc(C)c2[nH]c3c(c(=O)c2c1)CN(CC(=O)Nc1ccc(F)c(C)c1)CC3	17
OCC#Cc1ncc(C(F)(F)F)cc1Cl	-19
CCc1ncsc1C(=O)OCC1(C#N)CCOCC1	-2
O=C(NC(C1CC1)C1CC1)c1ccsc1	-23
CCN(C)C1(CNC(=O)c2ccc(-c3cc(F)ccc3O)cc2)CCCC1	11
C[C@H](O)CNCc1ccc(Cl)cc1Cl	1
O=C1Nc2ccccc2[C@@]12Nc1ccccc1CO2	9
CC(=O)Nc1cccc(C#CCN2CCN(c3ccc(F)cc3)CC2)c1	13
Cc1ocnc1C(=O)N[C@H]1CCN(c2ccc(Cl)c(F)c2)C1=O	7
CCOC(=O)[C@@H](NC(=O)Nc1ccccc1C(F)(F)F)C(F)(F)F	11
CCOC(=O)CCn1cc(F)c(=O)[nH]c1=O	66
Cc1noc(Cn2c(=O)c3ccccc3n(CC(=O)Nc3cccc(Cl)c3C)c2=O)n1	2
Cc1ccc2nc(C3CC3)cc(C(=O)N3C[C@@H](O)C[C@H]3CO)c2c1	-1
O=C1c2ccccc2C(=O)N1Cc1cnn(CC(F)F)c1	12
CC(C)c1nnc(CNc2ccc(C#N)cc2)o1	8
COc1ccc(NC(=O)c2cc3c(C)nn(-c4ccccc4)c3s2)cn1	9
CC1CC(NC(=O)NC2CS(=O)(=O)c3ccccc32)C(=O)N1c1ccccc1 (stereo unspecified)	-1
Cc1cc(NC(=O)Cn2c(=O)n(CCc3ccccc3)c(=O)c3ccccc32)no1	13
COc1ccc(CNC(=O)Nc2ccc3c(c2)N(C(=O)c2ccccc2)CCC3)cc1OC	11
COc1ccc2ccccc2c1C(=O)Nc1ccc(N2CCN(C)CC2)c(Cl)c1	4
COc1ccc(CCc2nnc3n2CCOC3)cc1	-1
COc1ccc(-c2c[n+](-c3ccc(Cl)cc3)c3n2CCCCC3)cc1	57
COc1cccc2c1OCC(=O)N([C@@H](C)c1ccccc1)C2	-12
Cc1ccc(C(=O)N2C[C@@H]3C[C@H](NC(=O)c4cccnc4)[C@H]2C3)cc1F	-1
CCc1cc(=O)[nH]c(-n2nc(C3CC3)cc2NC(=O)C2CCCCC2)n1	87
Cc1cccc(NC(=O)CC(C)(C)CC(=O)O)c1C	13

Structure (SMILES)	% Inhibition [%]
Fc1cccc(F)c1-n1c(CN2CCCCC2)csc1=S	-5
Cc1cc2n(n1)C(C(F)(F)F)CCN2C(=O)C(C)N1C(=O)C2CCCCC2C1=O (stereo unspecified)	4
Cn1cc(CN2CCC(C(=O)NCCCN3CCCCC3)CC2)c2cc(Cl)ccc21	-8
Cc1ccc(-c2nc3ncccn3c2Nc2ccc3c(c2)OCCO3)o1	-4
CCc1nc2cc(N3CCC(C(=O)Nc4ccc5c(c4)OCO5)CC3)cnc2nc1CC	8
CC(=Cc1cn(C(C)(C)C)nn1)c1nc(C)c(C#N)c(=O)[nH]1	10
COCCOC(=O)c1cc(C(F)(F)F)cc(C(=O)OCCOC)n1	11
CN1CCN(c2nc(-c3cccc(C(F)(F)F)c3)nc3c2cnn3Cc2ccccc2)CC1	-3
Cc1cccc(NC(=O)Nc2cc(F)c3[nH]c(=O)ccc3c2)c1	-7
Cc1noc(C)c1CN1C[C@@H]2Oc3cc(F)ccc3C(=O)N(C)[C@@H]2C1	97
O=C(COc1ccc(Cl)cc1)N[C@H](CO)CC1CCCC1	4
CC1(C)C(NCC(O)COc2ccc(F)c(F)c2)[C@@H]2CCC[C@@H]21 (stereo partly specified)	75
Cc1ccc(CC[C@H]2Nc3ccccc3C(c3ccccc3)(c3ccccc3)O2)o1	66
O=S(=O)(c1ccccc1C(F)(F)F)N1CC[C@]2(CCN(c3cccnc3)C2)C1	10
COc1ccc([C@H](NC(=O)CCc2ccccc2)c2c(O)ccc3ccccc23)cc1	-6
CC1CCN(Cc2ccc(CNCc3c[nH]nc3-c3ccc(F)cc3)cc2)CC1	50
CC(C)(C)NC(=O)C1CCN(C[C@@H]2CC=CCC2)CC1	10
O=C1[C@@H]2CCCN2C(=O)N1Cc1ccnc(OC2CCOCC2)c1	-11
COc1ccc(-c2cc(C(=O)N[C@H]3CCN(c4ccc(=O)n(C)n4)C3)c(C)n2C)cc1	41
Cc1n[nH]cc1Nc1ccnc(C(C)(C)C)n1	7
O=C1C[C@@H](c2cccc(Br)c2)c2c(O)nc(N3CCOCC3)nc2N1	-7
O=C(CCc1ccc(Cl)c(C(F)(F)F)c1)N1CC[C@H](N2CCc3ccccc3C2)C1	45
CCc1ccc(CN2C(=O)c3c(C(=O)OC)ncn3C[C@@]2(C)C(=O)NC2CCCCCC2)cc1	14
